Assay results: PubChem BioAssay (NCATS)
Inconclusive results are not listed. Entries that show only a call come without a potency. Active and inactive are the calls of the source. Calls follow the shape of the dose curve; as a rule, active = well fitted inhibition curve with a large enough effect; inconclusive = small, poorly fitted or top-dose-only effect; inactive = no such curve, though single readings can be large or run the other way.

Legend:
[1] = qHTS assay for measurement of the activity of small molecule inhibitors on Zika virus induced Caspase-3 activity in human iPSC derived neural progenitor cells (hNPCs) (AID 1224857); also: nearly all actives have a fitted effect of over 65% in size
Outline: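 In medium with heparin 2 ug/ml and cyclopamine 2 uM, hNPCs (350 cells/well) received compound for one hour and then Zika virus at 2 FFU/cell; caspase activity was measured by Caspase-Glo 3/7 luminescence 6 h post-infection.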

[2] = qHTS assay for measurement of the activity of small molecule inhibitors on Zika virus induced Caspase-3 activity in human astrocytoma cells (AID 1224859)
Outline: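 A cell-based luminescent caspase-3/7 assay used SNB-19 cells infected with ZIKV (2 FFU/cell) for 6 h following 1 h compound pretreatment.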

SMILES | Potency [1] | outcome [2]
CC(C)(O)[C@@H]1[C@H]2OC(=O)[C@@H]1[C@]1(O)C[C@H]3O[C@]34C(=O)O[C@H]2[C@]14C (tested in a mixture with another compound) | inactive | 
CC(=O)NBr | inactive | inactive
C[C@H]1C2Cc3ccc(O)cc3[C@@]1(C)CCN2CC1CC1 | inactive | 
NCCc1ccc(S(=O)(=O)F)cc1 | inactive | inactive
CCCC[N+]1(C)C2CC(OC(=O)[C@H](CO)c3ccccc3)CC1C1OC12 (stereo partly drawn) | inactive | inactive
CN1CCC[C@@H]1Cc1c[nH]c2ccc(Nc3ncccc3[N+](=O)[O-])cc12 | inactive | 
C[N+]1(C)CCC(OC(=O)C(c2ccccc2)c2ccccc2)CC1 | inactive | 
[Cl-].[Cl][Pt].[NH2-].[NH2-].c1ccncc1 | inactive | 
CC(C)(C)OC(=O)NC1[C@H]2CNC[C@@H]12 (stereo partly drawn) | inactive | 
COc1ccc2[nH]c3c(c2c1)CCNC3 | inactive | inactive
COc1ccc2c(c1O)-c1cccc3c1[C@@H](C2)N(C)CC3 | inactive | inactive
CC(C)CC(NP(=O)(O)O[C@@H]1O[C@@H](C)[C@H](O)[C@@H](O)[C@H]1O)C(=O)NC(Cc1c[nH]c2ccccc12)C(=O)O (stereo partly drawn) | inactive | 
CCCN1CC[C@@H]2c3cc(O)ccc3CC[C@@H]21 | inactive | inactive
N[C@@H](Cn1oc(=O)[nH]c1=O)C(=O)O | inactive | inactive
CNc1ccc2oc(C[C@H]3O[C@@]4(CC[C@H]3C)O[C@H]([C@H](C)C(=O)c3ccc[nH]3)[C@H](C)C[C@H]4C)nc2c1C(=O)O | inactive | inactive
